Experimental data taken from PubChem BioAssay AID1159580 (chemical genetic matrix, 2015).
The campaign covered roughly 5,500 compounds. About 2,000 (36%) were called active. Not shown: some 18% with an inconclusive outcome. No stated cut-off is given here; in the data, active means normalized growth mostly below about 0.91 (no sharp cut-off); inconclusive means no clear call, values can overlap the other calls; inactive means mostly above about 0.92. Some of the results follow.

Test: chemical genetic growth profiling, strain panel (AID 1159580);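 further: tested at 20 µM; growth read once vehicle control cultures reached saturation at 30 °C; 1 = growth at the plate median or of vehicle wells; lower values mean less growth of the strain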
Conditions: growth OD

Measured: normalized growth

COc1ccc2cc(CCC(C)=O)ccc2c1
inactive: S. cerevisiae deletion strains, locus YJR075W, strain HOC1, active compounds read low 0.965 | S. cerevisiae deletion strains, locus YKL068W, active compounds read low 0.963 | S. cerevisiae deletion strains, locus YKL085W, strain MDH1 (second series), active compounds read low 0.966 | S. cerevisiae deletion strains, locus YKL085W, strain MDH1, active compounds read low 0.966 | S. cerevisiae deletion strains, locus YKL160W, strain elf1, active compounds read low 0.997 | S. cerevisiae deletion strains, locus YKL190W, strain CNB1, active compounds read low 0.972 | S. cerevisiae deletion strains, locus YKR001C, strain vps1, active compounds read low 0.932 | S. cerevisiae deletion strains, locus YKR026C, strain gcn3, active compounds read low 0.984 | S. cerevisiae deletion strains, locus YKR091W, strain srl3, active compounds read low 0.992 | S. cerevisiae deletion strains, locus YLL001W, strain dnm1, active compounds read low 0.982 | S. cerevisiae deletion strains, locus YLL026W, active compounds read low 0.991 | S. cerevisiae deletion strains, locus YLL041C, strain sdh2, active compounds read low 0.996 | S. cerevisiae deletion strains, locus YLR027C, strain aat2, active compounds read low 0.997 | S. cerevisiae deletion strains, locus YLR039C, strain RIC1, active compounds read low 1.11 | S. cerevisiae deletion strains, locus YLR058C, strain SHM2, active compounds read low 0.948 | S. cerevisiae deletion strains, locus YLR102C, strain apc9, active compounds read low 0.944 | S. cerevisiae deletion strains, locus YLR113W, strain HOG1, active compounds read low 0.965 | S. cerevisiae deletion strains, locus YLR221C, strain rsa3, active compounds read low 0.992 | S. cerevisiae deletion strains, locus YLR258W, strain gsy2, active compounds read low 0.998 | S. cerevisiae deletion strains, locus YLR262C, strain YPT6 (second series), active compounds read low 1.03 | S. cerevisiae deletion strains, locus YLR262C, strain YPT6, active compounds read low 1.04 | S. cerevisiae deletion strains, locus YLR268W, strain sec22, active compounds read low 1.01 | S. cerevisiae deletion strains, locus YLR320W, strain mms22, active compounds read low 0.971 | S. cerevisiae deletion strains, locus YLR330W, strain CHS5, active compounds read low 0.951 | S. cerevisiae deletion strains, locus YLR342W, strain FKS1 (second series), active compounds read low 0.885 | S. cerevisiae deletion strains, locus YLR342W, strain FKS1, active compounds read low 0.993 | S. cerevisiae deletion strains, locus YLR357W, strain rsc2, active compounds read low 0.992 | S. cerevisiae deletion strains, locus YLR370C, strain arc18, active compounds read low 0.998 | S. cerevisiae deletion strains, locus YLR371W, strain rom2, active compounds read low 0.932 | S. cerevisiae deletion strains, locus YLR384C, strain iki3, active compounds read low 0.986 | S. cerevisiae deletion strains, locus YML016C, strain PPZ1, active compounds read low 0.941 | S. cerevisiae deletion strains, locus YML032C, strain rad52, active compounds read low 0.967 | S. cerevisiae deletion strains, locus YML120C, strain ndi1, active compounds read low 0.985 | S. cerevisiae deletion strains, locus YMR058W, strain fet3, active compounds read low 0.996 | S. cerevisiae deletion strains, locus YMR078C, strain ctf18, active compounds read low 0.929 | S. cerevisiae deletion strains, locus YMR125W, strain sto1, active compounds read low 1.01 | S. cerevisiae deletion strains, locus YMR129W, active compounds read low 0.983 | S. cerevisiae deletion strains, locus YMR205C, strain PFK2, active compounds read low 1.01 | S. cerevisiae deletion strains, locus YMR231W, strain pep5, active compounds read low 0.999 | S. cerevisiae deletion strains, locus YMR263W, strain SAP30, active compounds read low 0.923 | S. cerevisiae deletion strains, locus YMR307W, strain GAS1, active compounds read low 0.917 | S. cerevisiae deletion strains, locus YNL067W, strain RPL9B, active compounds read low 0.97 | S. cerevisiae deletion strains, locus YNL071W, strain lat1, active compounds read low 0.987 | S. cerevisiae deletion strains, locus YNL128W, strain TEP1, active compounds read low 0.963 | S. cerevisiae deletion strains, locus YNL153C, strain GIM3, active compounds read low 0.975 | S. cerevisiae deletion strains, locus YNL183C, strain NPR1, active compounds read low 0.91 | S. cerevisiae deletion strains, locus YNL209W, strain ssb2, active compounds read low 0.995 | S. cerevisiae deletion strains, locus YNL233W, strain BNI4, active compounds read low 0.972 | S. cerevisiae deletion strains, locus YNL248C, strain rpa49, active compounds read low 1.02 | S. cerevisiae deletion strains, locus YNL250W, strain rad50, active compounds read low 0.943 | S. cerevisiae deletion strains, locus YNL271C, strain bni1, active compounds read low 0.939 | S. cerevisiae deletion strains, locus YNL298W, strain CLA4, active compounds read low 0.919 | S. cerevisiae deletion strains, locus YNL322C, strain KRE1 (second series), active compounds read low 0.996 | S. cerevisiae deletion strains, locus YNL322C, strain KRE1, active compounds read low 0.961 | S. cerevisiae deletion strains, locus YNR049C, strain mso1, active compounds read low 0.991 | S. cerevisiae deletion strains, locus YNR052C, strain pop2, active compounds read low 0.972 | S. cerevisiae deletion strains, locus YOL006C, strain TOP1, active compounds read low 0.672 | S. cerevisiae deletion strains, locus YOL012C, strain htz1 1.84 | S. cerevisiae deletion strains, locus YOL147C, strain pex11, active compounds read low 0.939 | S. cerevisiae deletion strains, locus YOR001W, strain rrp6, active compounds read low 0.979 | S. cerevisiae deletion strains, locus YOR061W, strain CKA2, active compounds read low 0.947 | S. cerevisiae deletion strains, locus YOR069W, strain VPS5, active compounds read low 0.97 | S. cerevisiae deletion strains, locus YOR070C, strain gyp1, active compounds read low 0.991 | S. cerevisiae deletion strains, locus YOR080W, strain dia2, active compounds read low 0.988 | S. cerevisiae deletion strains, locus YOR083W, strain WHI5, active compounds read low 0.985 | S. cerevisiae deletion strains, locus YOR106W, strain vam3, active compounds read low 1 | S. cerevisiae deletion strains, locus YOR136W, strain idh2, active compounds read low 0.956 | S. cerevisiae deletion strains, locus YOR144C, strain elg1, active compounds read low 0.951 | S. cerevisiae deletion strains, locus YOR231W, strain MKK1, active compounds read low 0.93 | S. cerevisiae deletion strains, locus YOR265W, strain rbl2, active compounds read low 0.987 | S. cerevisiae deletion strains, locus YOR270C, strain vph1, active compounds read low 0.886 | S. cerevisiae deletion strains, locus YOR290C, strain snf2, active compounds read low 0.977 | S. cerevisiae deletion strains, locus YOR316C, strain cot1, active compounds read low 0.943 | S. cerevisiae deletion strains, locus YPL051W, strain arl3, active compounds read low 0.985 | S. cerevisiae deletion strains, locus YPL055C, strain LGE1, active compounds read low 0.88 | S. cerevisiae deletion strains, locus YPL078C, strain atp4, active compounds read low 0.981 | S. cerevisiae deletion strains, locus YPL106C, strain sse1, active compounds read low 0.96 | S. cerevisiae deletion strains, locus YPL240C, strain hsp82, active compounds read low 0.992 | S. cerevisiae deletion strains, locus YPL241C, strain CIN2, active compounds read low 0.96 | S. cerevisiae deletion strains, locus YPL256C, strain CLN2, active compounds read low 0.911 | S. cerevisiae deletion strains, locus YPR119W, strain clb2, active compounds read low 0.943 | S. cerevisiae deletion strains, locus YPR141C, strain kar3, active compounds read low 0.924 | S. cerevisiae deletion strains, locus YPR163C, strain tif3, active compounds read low 0.935 | S. cerevisiae deletion strains, locus YPR167C, strain met16, active compounds read low 0.941 | S. cerevisiae deletion strains, strain wtn01, active compounds read low 0.959 | S. cerevisiae strains, strain wild type, active compounds read low 0.935
active: S. cerevisiae deletion strains, locus YKL009W, strain mrt4, active compounds read low 0.86 | S. cerevisiae deletion strains, locus YLR418C, strain cdc73, active compounds read low 0.78 | S. cerevisiae deletion strains, locus YML124C, strain tub3, active compounds read low 0.929 | S. cerevisiae deletion strains, locus YMR223W, strain ubp8, active compounds read low 0.895 | S. cerevisiae deletion strains, locus YNL307C, strain MCK1, active compounds read low 0.827 | S. cerevisiae deletion strains, locus YOR184W, strain ser1, active compounds read low 0.786
